High-throughput results: PubChem, National Center for Advancing Translational Sciences (NCATS)
The list is not random: actives were taken first. Their share in the collection is about 21%.
NS1 function inh: blocks influenza NS1 protein function; Potency, µM (doses to about 46.1 µM), inactives show at the highest dose activity, positive = more growth; 270,000 compounds, 0.4% hits; AID 2326; further: potency means the concentration at half of the fitted maximal effect; actives are rising curves; nearly all actives have a fitted effect of over 50% in size
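Recovery from NS1-induced slow growth read by OD600 in budding yeast switched to galactose assay medium (pH 6.0, -URA) at 1:100 dilution. Compound 23 nl per well; the matching strain lacking NS1 serves as control.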
Shiga inhibitor: Shiga toxin inhibition; AID 2315; 290,000 compounds, 9.2% hits; inhibition, % at 38.7 µM; Vero cells, Shiga toxin protein synthesis inhibition reporter; in the data active means inhibition mostly above about 28%, no sharp cut-off; inactive means mostly below about 43%; further: 0% is about no effect
SARS PLP yeast: SARS-CoV PLP inhibition in yeast. S. cerevisiae expressing SARS-CoV PLpro, growth rescue. Potency, µM (doses to about 32.9 µM), for inactives: at the top dose activity, positive = growth rescue, usual class: activators. 330,000 compounds, 0.19% hits. AID 485353; further: potency means the concentration at half of the fitted maximal effect; 0% is about no effect; nearly all actives have a fitted effect of over 55% in size
Pf growth 96h: P. falciparum growth inhibition at 96 hour, primary screen for plastid delayed-death inhibitors | Potency, µM (highest dose often 28.7 µM), for inactives: top-dose activity change, negative = inhibition, most hits filed as inhibitors | 320,000 compounds, 6.9% hits | P. falciparum luciferase reporter growth, 96 h; active means well fitted inhibition curve with a large enough effect; inconclusive means small, poorly fitted or top-dose-only effect, or another doubt; inactive means no such curve, though single readings can be large or run the other way; further: potency means the concentration at half of the fitted maximal effect; on the % scale 0 is the no-effect control and ±100 the full control effect
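96 h incubation, 37 C, 5% CO2, of luciferase-reporter P. falciparum-infected RBCs (2% hematocrit, 0.05% parasitemia final) with test compounds; endpoint luminescence.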
CHX counter: affects cycloheximide protein synthesis inhibition readout, counter-screen; cell reporter, cycloheximide protein synthesis inhibition counterscreen; 300,000 compounds, 12% hits; max response, %; in the data active means max response mostly above about 13%, no sharp cut-off; inactive means mostly below about 14%; further: read at 38.3 µM for the half of the compounds with a filed dose; 0% is about no effect
Pf growth 48h: P. falciparum growth inhibition at 48 hours (one generation). Potency, µM (series often up to 28.7 µM), without a hit: at the top dose activity change, negative = inhibition, hits mostly inhibitors. 310,000 compounds, 5.9% hits. P. falciparum luciferase growth in erythrocytes, 48 h; active means well fitted inhibition curve with a large enough effect; inconclusive means small, poorly fitted or top-dose-only effect, or another doubt; inactive means no such curve, though single readings can be large or run the other way; further: potency means the concentration at half of the fitted maximal effect; on the % scale 0 is the no-effect control and ±100 the full control effect
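Luciferase-expressing P. falciparum in infected erythrocytes (2% hematocrit, 0.1% parasitemia final) in RPMI 1640/0.5% Albumax were exposed to compound for 48 hours at 37 C, 5% CO2; growth read as luminescence.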
* marks the source's active call; other numbers are inactive results; i = inactive; ? = inconclusive; nt = no result given; [ ] = dose if it differs, or a comment. Unless noted, the call rests on the fitted dose curve.

SMILES	NS1 function inh	Shiga inhibitor	SARS PLP yeast	Pf growth 96h	CHX counter	Pf growth 48h
O=C(NC1CCCCCCC1)c1ccc2c(c1)N(Cc1ccc(F)cc1)C(=O)CS2=O (stereo not given)	0%	-12	12%	?	1	12µM*
C=Cn1cc[n+](CC(=O)c2cc(C(C)(C)C)c(O)c(C(C)(C)C)c2)c1	-7%	1	7%	2.1µM*	-1	6.6µM*
Cc1cc2ccccn2c1C(=O)Nc1ccccc1	-3%	68	-1%	206%	23*	71%
Cc1ccc(OCC(=O)NC(=S)Nc2ccc(Br)cn2)cc1	2%	9	3%	-10%	9	15%
C#CCOCCOCCOCCNc1nc(N2CCN(C(=O)CCCCCCCCCCNC(=O)[C@H]([C@@H](C)CC)n3cc(CCCCN=C(N)N)nn3)CC2)nc(N2CCN(C(=O)CCCCCCCCCCNC(=O)[C@H](CCCCN)n3cc(C)nn3)CC2)n1	nt	nt	3%	4.7µM*	nt	3.7µM*
Cc1cc(C)cc(CC(Cc2nc3ccccc3[nH]2)c2nc3ccccc3[nH]2)c1 (stereo not given)	-10%	-3	8%	121%	8	2.3µM*
COc1ccc(NC(=O)CSc2nc(N)c3cc4c(nc3n2)CCCC4)c(OC)c1	1%	-10	3%	?	-3	-5%
CC(=O)Nc1ccc(NC(=O)Cn2cnc3c(cnn3C(C)(C)C)c2=O)cc1	8%	7	6%	19%	2	75%
O=C(N/N=C/c1cn(-c2ccccc2)nc1-c1cccs1)c1ccccc1F	20%	83*	-25%	48%	20*	-18%
CCn1ccnc1[C@@H]1C[C@H]2CN(Cc3ccccc3OC)C(=O)[C@]23CCCN13	-1%	15	0%	9.3µM*	-2	11%
c1cc2c(cc1-n1cnnn1)OCO2	5%	45	2%	51%	-1	0%
CCCc1nc2ccc(NC(=O)c3cccs3)cc2c(=O)n1Cc1ccccc1Cl	2%	1	-1%	?	12	1.9µM*
CCNC(=S)N/N=C/c1ccc(OCC(=O)Nc2ccc(C)cc2)cc1	10%	-15	5%	?	2	nt
COCCN(CC(=O)Nc1cccc(S(=O)(=O)N2CCCC2)c1)Cc1nc2ccccc2c(=O)[nH]1	nt	nt	1%	?	nt	10µM*
CC(C)(C)c1ccc(-c2ncccc2O)cc1	-40%	69*	-5%	?	32*	?
CC1CCN(C(=O)C2CCN(S(=O)(=O)c3cccc4nonc34)CC2)CC1	-4%	-13	3%	0%	-2	14%
COc1ccc2cc(C(=O)NCc3ccco3)c(=O)oc2c1	-10%[9.22 µM]	60*	2%	13µM*	33*	73%
Cc1sc2ncnc(SCC(=O)N3CCCC(C(N)=O)C3)c2c1C (stereo not given)	nt	nt	-2%	-19%	nt	-8%
O=C(O)c1ccccc1C(=O)NNc1ccc(Cl)cc1	-103%	49*	-19%	-1%	11*	7%
CCN1C(=O)/C(=C\c2cn(CCC#N)nc2-c2ccc(F)cc2)SC1=S	1%	-1	-3%	0%	-2	?
O=C(COc1ccccc1Cl)NNC(=O)c1ccc2nc[nH]c2c1	nt	nt	1%	24%	nt	?
COCCN(C(=S)Nc1ccccc1OC)C(C)c1cccs1 (stereo not given)	-2%	-9	-23%	-24%	-3	6%
CCC(=O)n1nc(-c2ccc(Cl)cc2)nc1SC	-9%	68*	-9%	132%	32*	138%
O=S(=O)(NCC(c1cccnc1)N1CCN(c2ccccc2)CC1)c1cc(F)ccc1F (stereo not given)	-56%	15	-11%	2%	0	10µM*
COC(=O)c1cc(NCc2cccs2)ccc1N1CCOCC1	-3%	31	-2%	8.3µM*	1	-6%
SMILES	NS1 function inh	Shiga inhibitor	SARS PLP yeast	Pf growth 96h	CHX counter	Pf growth 48h
Cc1ccc(S(=O)(=O)N2CCN(c3ncnc4scc(-c5ccc(F)cc5)c34)CC2)cc1	nt	nt	-2%	-24%	nt	?
CC(=O)N1CCc2c(sc(NC(=O)Cc3ccc(C)cc3C)c2C#N)C1	-1%	-9	0%	4%	-4	12%
COc1cc(Cl)ccc1OCc1cc(C(=O)N2CCCCCCC2)no1	-20%	84*	0%	16%	43*	0%
Cc1ccc(-c2nc(C#N)c(NCCc3ccccn3)o2)cc1	-15%	36	-9%	30%	17*	nt
Cc1cccc(NC(=O)COC(=O)c2ccccc2SCC(=O)N2CCCC2)c1	8%	29	2%	30%	11	25%
Cc1cc(Cc2cc(Cc3cc(C)cc(C(C)(C)C)c3O)c(C)cc2C)c(O)c(C(C)(C)C)c1	3%	nt	nt	nt	nt	nt
COCCn1c(-c2cccs2)nc2c(c(=O)c3ccccc3n2C)c1=O	1%	6	-5%	?	1	?
Cc1nn(-c2ccccc2)c(C)c1CN	-2%	-24	-1%	?	-2	-11%
COc1ccc(C(=O)NCC2OCCc3ccccc32)c(O)c1 (stereo not given)	-68%	47*	-7%	nt	23*	?
C/C(=N\NC(=O)CSc1nc2ccccc2[nH]1)c1ccncc1	nt	-11	-1%	20%	-2	1%
COc1cc(C(=O)NC2CCN(Cc3ccccc3)CC2)cc(Cl)c1OC	-6%	3	-2%	?	2	?
O=C(CCC(=O)N1CCOc2ccccc21)Nc1ccccc1Br	-12%	-5	-1%	29%	1	11%
COc1ccccc1C(=O)OCc1ccc2sc(C)nc2c1	-40%	78*	12%	4%	28*	27%[5.75 µM]
CCCN1C(=O)/C(=C/c2nc3ccccc3c(=O)[nH]2)c2ccccc21	12%	22	-4%	?	-1	?
CCOC(=O)c1cn(CC2CC2)c2cc(F)c(F)cc2c1=O	4%	7	-1%	?	-2	-18%
CC(C)N1CCC2(CC1)N=C(c1ccc3c(c1)OCO3)CC(c1cc(Cl)ccc1O)N2 (stereo not given)	-33%	43*	-30%	?	47*	?
O=C(c1ccc2ccccc2n1)N1CCN(c2ccccc2)CC1	-6%	-5	-1%	nt	-3	4%
Cc1ccc(CSc2nc3ccccc3c(=O)[nH]2)cc1	nt	35	-5%	?	38*	19%
O=C(O)c1ccc2c(c1)C(=O)N([C@@H](C(=O)O)C(c1ccccc1)c1ccccc1)C2=O	nt	-2	-2%	9%	-6	4%
CC(C)(C)C(=O)N1CCN(c2nc3ccc(Cl)cc3s2)CC1	-8%	80*	-2%	66%	19*	-5%[0.00184 µM]
C[n+]1c(/C=C/c2ccc(O)cc2)ccc2ccccc21	-3%	64*	1%	2.3µM*	50*	?
COc1ccc(C(=O)NC(=S)N2CCN(c3ccccc3OC)CC2)cc1	-7%	-11	-1%	22%	5	?
O=C1C(c2c(O)[nH]c3ccccc23)=Nc2ccccc21	nt	36	-6%	nt	18	nt
Cn1c(NCc2ccco2)nc2ccccc21	-5%	15	7%	32%	12*	60%
CC(C)C(c1nnnn1Cc1ccccc1)N(Cc1ccco1)Cc1cccs1 (stereo not given)	1%	21	-25%	20%	-3	?
CC(=O)c1cccc(NC(=O)NCc2cccnc2)c1	9%	9	nt	-13%	-1	24%
